Hit rate of the full screen: of about 320,000 compounds, about 22,000 (6.9%) were called active. About 27% were inconclusive and are not listed. Calls come from the whole dose curve; as a rule, active = well fitted inhibition curve with a large enough effect; inconclusive = small, poorly fitted or top-dose-only effect, or another doubt; inactive = no such curve, though single readings can be large or run the other way. What follows is part of a selection rich in actives, with near analogues and random picks from the rest.
% is set by controls: 0 for no effect and ±100 for the full control effect; potency is the fitted concentration of half-maximal effect.

A short description of the assay: Primary qHTS for delayed death inhibitors of the malarial parasite plastid, 96 hour incubation. The settings on record: P. falciparum luciferase reporter growth; series mostly up to 28.7 µM; activity change, negative = inhibition: at the top concentration. In a few lines:
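Delayed-death screen, second-generation endpoint: infected erythrocytes, 2% hematocrit, 0.05% parasitemia final; 96 hours at 37 C, 5% CO2; luciferase detection reagent; luminescence decrease equals reduced growth.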
Consider `O=C(COC(=O)c1ccccc1C(=O)N1CCN(c2ccccc2)CC1)NCc1ccccc1`, for which the “activity change, negative = inhibition” value is -13.9% (inactive). Same read-out and setting: in the case of `NC(=O)CSc1nnc(NC(=O)c2ccc3ccccc3c2)s1` it was 194% (inactive). On the same count and under the same terms, in the case of `CCC(=O)c1ccc(OCC(=O)N(CC)CC2COc3ccccc3O2)cc1` (stereo not drawn) it was -10.8% (inactive); in that of `Cc1ccc(S(=O)(=O)N(CC(=O)Nc2cccnc2)c2ccc(Br)cc2)cc1`, -25.1% (inactive). Turning to `C=Cn1cc[n+](CC(=O)c2ccc(OC)c(OC)c2)c1`, the “activity change, negative = inhibition” value is -6.61% (inactive). The same measure, in the same setting: in the case of `COc1ccc(CN2CCN(c3ccccc3F)CC2)c(OC)c1` it was 13.6% (inactive). Take `O=C(NCc1ccccc1Cl)c1ccc2c(=O)n(CC3CCCO3)c(=S)[nH]c2c1` (stereo not drawn): the “activity change, negative = inhibition” value was 45.6% (inactive). For the compound `CCOc1ccc(N(C)Cc2cc(=O)oc3ccc(OC)cc23)cc1`, the “activity change, negative = inhibition” value was -27.9% (inactive). Consider `Cc1ccc(C)c(N2CCN(C(=O)Cn3ncn4cccc4c3=O)CC2)c1`, for which the “activity change, negative = inhibition” value is 20.2% (inactive). `CC(C)C(NC(=O)C1CCC(C(C)(C)C)CC1)C(=O)NCCCN1CCCCC1` (stereo not drawn): the Potency is 13.1 µM (active). As to `CCC(=O)N1c2ccc(S(=O)(=O)CCC(=O)N3CCN(c4ccccc4)CC3)cc2CC1C` (stereo not drawn), the “activity change, negative = inhibition” value was -23.9% (inactive). Same read-out and setting: the value for `Cn1nccc1/C=N\NC(=O)c1ccc(Cl)cc1` was 17.8% (inactive); that for `COc1c(O)cc2oc(-c3ccc(O)c(O)c3)cc(=O)c2c1O` was 81.9% (inactive). Turning to `COc1ccc(S(=O)(=O)N2CCCCC2)cc1NC(=O)C1CC(=O)N(c2ccc3c(c2)OCCO3)C1` (stereo not drawn), the “activity change, negative = inhibition” value is -18.4% (inactive).

Turning to `COc1ccccc1OCc1nnc(SCC(N)=O)n1-c1ccccc1`, the “activity change, negative = inhibition” value was -2.43% (inactive). On to `CC1(C)CC(=O)C(N=Nc2c(F)cccc2F)=C(O)C1`, for which the “activity change, negative = inhibition” value is 9.25% (inactive). As to `O=C(c1ccc(S(=O)(=O)N2CCOCC2)cc1)N1CCN(c2ccccc2)CC1`, the “activity change, negative = inhibition” value is -21.8% (inactive). `Cn1cnc([N+](=O)[O-])c1Nc1ccccc1O`: the “activity change, negative = inhibition” value is 62.5% (inactive). The same measure, in the same setting: in the case of `FC(F)(F)c1ccnc(Oc2ccc(C3=NCCS3)cc2)c1` it was 335% (inactive); in that of `CN(C)c1ccc(CNC(=O)CN2C(=O)COc3ccc(S(=O)(=O)N4CCCC4)cc32)cc1`, 12.7% (inactive). The same measure, in the same setting: in the case of `COc1cccc(CNC(=O)COC(=O)CN2C(=O)NC3(CCCCC3C)C2=O)c1` (stereo not drawn) it was 5.85% (inactive); in that of `Cc1cc(C(=O)NNC(=O)c2ccccc2O)c(C)o1`, 57.1% (inactive).

In the case of `CCCCn1c(SCC(=O)N2CCC(C(=O)OCC)CC2)nc2cc(S(N)(=O)=O)ccc21`, the Potency was 13.1 µM (active). Regarding `O=C(COC(=O)/C=C/c1ccc(OC(F)F)cc1)NC1CCCCC1`, the “activity change, negative = inhibition” value was 7.46% (inactive). `CN(C)c1ccc(/C=C2\CC3C4CC=C5CC(O)CCC5(C)C4CCC3(C)C2=O)cc1` (stereo not drawn): the Potency was 2.33 µM (active).

Regarding `CCc1ccc(C(=O)NN=C2CCCCCC2)s1`, the “activity change, negative = inhibition” value was -9.21% (inactive). On to `O=C(NCc1cccnc1)c1nc(-c2cccs2)no1`, for which the activity change, negative = inhibition is 112% [at 5.75 µM] (inactive). The same measure, in the same setting: the value for `COc1ccc(Nc2nnc(C)c3ccccc23)cc1` was 2.93% (inactive).

Turning to `N#Cc1c(C(F)(F)F)cc(-c2cccs2)nc1N1CCCCC1`, the Potency was 10.4 µM (active).

For the compound `O=C(NCc1ccc(Cl)cc1)NCc1ccc(Cl)cc1`, the “activity change, negative = inhibition” value was 0.842% (inactive). For `O=C(c1cc2ccccc2o1)N1CCN(S(=O)(=O)c2ccc(Cl)s2)CC1`, the Potency is 11.7 µM (active). For `CCCCn1c(SCC(=O)N2CCCC2=O)nc2cc(S(N)(=O)=O)ccc21`, the “activity change, negative = inhibition” value was -21.5% (inactive). As to `O=C(Nc1cccn(Cc2ccccc2Cl)c1=O)NC1CCCCC1`, the “activity change, negative = inhibition” value is 9.52% (inactive). On to `COc1ccc(-c2noc(CNC(=O)C(C)Oc3ccccc3)n2)cc1` (stereo not drawn), for which the Potency was 13.1 µM (active). On to `Cc1onc(-c2c(Cl)cccc2Cl)c1C(=O)c1c[nH]c(C(=O)NC2CC2)c1`, for which the “activity change, negative = inhibition” value was -20.4% (inactive). Turning to `O=C(N/N=C/c1sc(N2CCCCC2)nc1-c1cccs1)c1cccnc1`, the Potency was 2.08 µM (active). For the compound `Cn1c(C(=O)N2CCCC(C(=O)NCc3ccccc3)C2)cc2sccc21` (stereo not drawn), the “activity change, negative = inhibition” value was 21.5% (inactive). `COC(=O)c1[nH]c2ccc(Br)cc2c1NC(=O)Oc1ccccc1`: the “activity change, negative = inhibition” value is 91.2% (inactive). As for `O=C(N/N=C/c1c[nH]c2ccccc12)c1ccccc1O`, the Potency was 11.7 µM (active). With `OCCC1CN(Cc2ccc3nsnc3c2)CCN1C1CCCCC1` (stereo not drawn), the Potency was 10.4 µM (active). With `COc1ccccc1NS(=O)(=O)c1ccc(C(=O)N2CCN(c3ccccc3O)CC2)cc1`, the Potency is 11.7 µM (active). Turning to `Cc1nc2sc3c(c2c(=O)n1NC(=O)CCl)CCCC3`, the “activity change, negative = inhibition” value was -26.3% (inactive). For the compound `COc1ccc(Sc2nc(-c3ccccc3)ncc2OC)cc1`, the “activity change, negative = inhibition” value is 15.8% (inactive). Consider `CCOc1ccc(N(CC(=O)NCC2CCCO2)S(=O)(=O)c2ccc(C)cc2)cc1` (stereo not drawn), for which the “activity change, negative = inhibition” value was 17.6% (inactive). Still for that read-out and setting: the value for `CC(=O)Nc1ccc(C(=O)/C=C/c2ccc[nH]2)cc1` was 80.9% (inactive); that for `COc1ccccc1N1CCN(C(=O)c2c(-c3c(Cl)cccc3Cl)noc2C)CC1` was 7.48% (inactive). Turning to `O=C(NNC(=O)c1ccccc1[N+](=O)[O-])Nc1ccccc1C(F)(F)F`, the Potency is 11.7 µM (active).

In the case of `O=C(NCc1ccco1)c1cc(-c2cccnc2)nc2ccc(Cl)cc12`, the “activity change, negative = inhibition” value was 17.9% (inactive). Still for that read-out and setting: in the case of `FC(F)(F)Oc1ccc(-c2cn3cccnc3n2)cc1` it was 155% (inactive); in that of `O=C(COC(=O)c1cnccn1)Nc1ccc(Cl)cc1C(F)(F)F`, 5.52% (inactive); in that of `Cc1cccc(N(C(=O)c2sc(C)nc2C)C(C(=O)NCC2CCCO2)c2ccccc2)c1` (stereo not drawn), -28.1% (inactive). Turning to `CCCc1ccc(OCCNC(=O)c2ccccc2Br)cc1`, the “activity change, negative = inhibition” value was -8.4% (inactive). For `CCC(NC(=O)C1CCCC1)c1ccc(C)cc1` (stereo not drawn), the “activity change, negative = inhibition” value is 17% (inactive). With `CCCCOc1ccc(CON(C(C)=O)C(C)=O)cc1Cl`, the “activity change, negative = inhibition” value was 5.53% (inactive).

Regarding `CC1(C)Cc2c(sc3nc4n(c(=N)c23)CCCCC4)CO1`, the “activity change, negative = inhibition” value is -12.3% (inactive). Still for that read-out and setting: the value for `O=C(COc1coc(CN2CCN(c3ccccc3)CC2)cc1=O)Nc1ccccc1F` was 2.2% (inactive). For the compound `O=C(CN1CCN(c2ccc(F)cc2)CC1)Nc1ccccc1`, the “activity change, negative = inhibition” value is -8.75% (inactive).

For the compound `CCOc1cc(C(=O)N2CCc3cc(OC)c(OC)cc3C2)ccc1OC(F)F`, the Potency was 5.86 µM (active). Regarding `CCSc1nc2sc3c(c2c(=O)n1-c1ccc(C)cc1)CCN(C)C3`, the Potency was 0.928 µM (active). On to `Cc1ccc(-c2ncc(Cl)cc2-c2ccc(S(C)(=O)=O)cc2)cn1`, for which the Potency is 13.5 µM (active). Regarding `CCCn1nc(Oc2nc(NC(C)C)nc(N(C)C)n2)ccc1=O`, the “activity change, negative = inhibition” value was 33.8% (inactive). In the case of `Cc1noc(C)c1C(=O)N1CCOCC1`, the “activity change, negative = inhibition” value is 42.2% (inactive). In the case of `COc1ccccc1C(C)NC(=O)Cc1ccsc1` (stereo not drawn), the “activity change, negative = inhibition” value is 2.57% (inactive). Still for that read-out and setting: the value for `O=S(=O)(NC1CCCCC1N1CCC(O)CC1)c1ccc(Cl)cc1` (stereo not drawn) was 23.1% (inactive). For `O=S(=O)(NC1CCN(S(=O)(=O)c2ccc3c(c2)OCCO3)CC1)c1c(F)cccc1F`, the Potency was 11.7 µM (active). Turning to `O=C(Nc1ccnn1C1CCN(Cc2cccc(OCCO)c2)CC1)C1CCCC1`, the “activity change, negative = inhibition” value was -2.73% (inactive).

For `Cc1cc(C)c(NC(=O)c2oc3ccccc3c2COc2ccccc2)c(C)c1`, the Potency was 5.22 µM (active). As to `Cc1ccc(SCc2c(C(=O)N/N=C/C3CC=CCC3)nnn2-c2nonc2N)cc1` (stereo not drawn), the “activity change, negative = inhibition” value is 3.06% (inactive).

For the origin of these results see PubChem BioAssay AID504834 (National Center for Advancing Translational Sciences (NCATS), 2011).
